This passage reports Potency and max activation results from PubChem BioAssay (Tox21).

Unmarked numbers belong to inactive results. Records with an inconclusive call do not appear. Activity calls are given as the source filed them. The call rests on the fitted dose curve; in most records, active means well fitted curve in the direction sought with a large enough effect in the repeat runs; inconclusive means weak or mixed curves; inactive means no such curve, though single readings can be large; an effect the other way counts as inactive or inconclusive.

A short description of assay [1]: Human pregnane X receptor (PXR) small molecule agonists, qHTS cell viability counter screen (AID 1346977). Further: nearly all actives have a fitted effect of over 50% in size. Further: potency means the concentration at half of the fitted maximal effect. Summed up:
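Readout is CellTiter-Fluor fluorescence from PXR-Luc HepG2 cells. Plated cells rested 5hr, then were treated with compounds for 24hr at 37C and 5% CO2, with reagent present during the last hour.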

Assay [2] is described as follows: Caspase-3/7 induction in HepG2 cells by small molecules, qHTS assay (AID 1346978). Further: nearly all actives have a fitted effect of over 15% in size. Summed up: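 Wild-type HepG2 cells, 2,000/well, settled 5 hr at 37 C and 5% CO2, then compound-treated for 17 hr; caspase-3/7 activity read by luminescent Caspase-Glo 3/7 after 30 min at room temperature.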
Background: In qHTS, concentration-response curves come from the screen itself.

Assay [3] can be described thus: Caspase-3/7 induction in CHO-K1 cells by small molecules, qHTS cell viability counter screen (AID 1346979). Further: nearly all actives have a fitted effect of over 35% in size. Further: potency means the concentration at half of the fitted maximal effect. Summed up:
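To flag cytotoxic compounds, treated CHO-K1 wild-type cells were given CellTiter-Fluor at 16hr and read fluorescently after 1hr at 37C; the caspase-3/7 luminescence was measured in these same wells.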

Assay [4] can be described thus: Caspase-3/7 induction in CHO-K1 cells by small molecules, qHTS assay (AID 1346980). Further: nearly all actives have a fitted effect of over 15% in size. The method, boiled down: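 Wild-type CHO-K1 cells exposed to compounds for 17hr at 37 C, 5% CO2. Caspase-3/7 activity then measured by Caspase-Glo 3/7 luminescence after 30min at room temperature.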
The nature of assay [5]: Caspase-3/7 induction in HepG2 cells by small molecules, qHTS cell viability counter screen (AID 1346981). Further: nearly all actives have a fitted effect of over 30% in size. Further: potency means the concentration at half of the fitted maximal effect. Summed up:
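Steps: seed 2,000 HepG2 cells per well; incubate 5 hr at 37 C; pin-add compounds in DMSO; incubate 16 hr; add CellTiter-Fluor; after 1 hr at 37 C and 5% CO2, read fluorescence.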

Assay [6] has as its target Nuclear receptor subfamily 1 group I member 2 (Homo sapiens) (UniProt O75469). Put plainly: Human pregnane X receptor (PXR) small molecule agonists, qHTS assay (AID 1346982). Further: nearly all actives have a fitted effect of over 35% in size. Further: potency means the concentration at half of the fitted maximal effect. The method, boiled down: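 Agonist mode qHTS: PXR-Luc HepG2 cells plated 5 hr before DMSO-dissolved compounds were pinned in, cultured 24 hr at 37 C, 5% CO2; ONE-Glo luminescence readout.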
The target in assay [7] is Cytochrome P450 2D6 (Homo sapiens) (UniProt P10635). Put plainly: Cytochrome P450 Family 2 Subfamily D Member 6 (CYP2D6) small molecule antagonists: luciferase reporter qHTS assay (AID 1671196). Further: nearly all actives have a fitted effect of over 50% in size. Further: potency means the concentration at half of the fitted maximal effect. The method, boiled down:
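P450-Glo format: CYP2D6 converts a proluciferin substrate to luciferin in an NADPH-driven reaction lasting 1 h at room temperature. Light output, proportional to CYP2D6 activity, reflects interference by test chemicals.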
(Reporter assays use an easily measured gene product as a stand-in for the process of interest.)

Assay [8] concerns the target Cytochrome P450 2C19 (Homo sapiens) (UniProt P33261). Description: Cytochrome P450 Family 2 Subfamily C Member 19 (CYP2C19) small molecule antagonists: luciferase reporter qHTS assay (AID 1671197). Further: nearly all actives have a fitted effect of over 65% in size. Further: potency means the concentration at half of the fitted maximal effect. The method, boiled down: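 Inhibition of CYP2C19 was scored from loss of luminescence in a P450-Glo proluciferin substrate assay, NADPH-started and run 1 h at 37C, with ketoconazole as positive control.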

Assay [9] concerns the target Cytochrome P450 2C9 (Homo sapiens) (UniProt P11712). Description: Cytochrome P450 Family 2 Subfamily C Member 9 (CYP2C9) small molecule antagonists: luciferase reporter qHTS assay (AID 1671198). Further: nearly all actives have a fitted effect of over 50% in size. Further: potency means the concentration at half of the fitted maximal effect. The method, boiled down: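 P450-Glo proluciferin substrate with CYP2C9 enzyme; 10 min RT preincubation, then NADPH regeneration 1 h at 37C; luciferin detection reagent 20 min RT, luminescence in relative luminescence units.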

Assay [10] concerns the target Cytochrome P450 1A2 (Homo sapiens) (UniProt P05177). Put plainly: Cytochrome P450 Family 1 Subfamily A Member 2 (CYP1A2) small molecule antagonists: luciferase reporter qHTS assay (AID 1671199). Further: nearly all actives have a fitted effect of over 50% in size. Further: potency means the concentration at half of the fitted maximal effect. The method, boiled down:
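Inhibition of CYP1A2 conversion of proluciferin to luciferin, detected by luminescence. Reaction run 1 h at room temperature with NADPH regeneration after brief compound preincubation.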

Assay [11] addresses Voltage-gated inwardly rectifying potassium channel KCNH2 (Homo sapiens) (UniProt Q12809). Put plainly: Human Ether-a-go-go-Related Gene (hERG) channel small molecule antagonists: fluorescence cell-based qHTS assay (AID 1671200). Further: nearly all actives have a fitted effect of over 50% in size. Further: potency means the concentration at half of the fitted maximal effect. Summed up: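 Measured: Tl+ flux via fluorescence (480/540 nm) in hERG-expressing U2OS cells after 1 h dye loading at room temperature.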
In general terms: Block of hERG is tested as a sign of cardiac risk.

For assay [12], the target named is Cytochrome P450 3A4 (Homo sapiens) (UniProt P08684). Put plainly: Cytochrome P450 Family 3 Subfamily A Member 4 (CYP3A4) small molecule antagonists: luciferase reporter qHTS assay (AID 1671201). Further: nearly all actives have a fitted effect of over 50% in size. Further: potency means the concentration at half of the fitted maximal effect. Summed up: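 Setup: enzyme-substrate mix, compound pin transfer, 10 min RT. Reaction: NADPH regeneration solution, 1 h RT. Readout: detection reagent stops turnover, luminescence measured after 20 min, expressed in relative luminescence units.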

The target of assay [13] is Nuclear receptor subfamily 1 group I member 2 (Rattus norvegicus) (UniProt Q9R1A7). Put plainly: Rat pregnane X receptor (rPXR) activation by small molecules, qHTS assay (AID 1346983). Further: nearly all actives have a fitted effect of over 20% in size. The conditions noted are these: rPXR luciferase reporter cells, One-Glo luminescence, 24 h; max activation: active compounds read high. Summed up:
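Cell-based rPXR activation assay: rPXR cells, 2,000 per well, rested 5hr at 37 C, then exposed to compounds in DMSO for 24 hr at 37 C. Luciferase activity read by One-Glo luminescence after 30 min at room temperature.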

Assay [14] addresses Nuclear receptor subfamily 1 group I member 2 (Homo sapiens) (UniProt O75469). Put plainly: CYP3A4 induction through human pregnane X receptor (PXR) by small molecules, qHTS assay (AID 1346984). Further: nearly all actives have a fitted effect of over 40% in size. The method, boiled down:
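Steps: seed DPX-2 cells, 5 hr at 37C; pin-transfer compounds; 24 hr at 37C; add Luciferin-IPA (3uM final), 3 hr at 37C; add One-Glo, 30 min RT; read luminescence.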

Assay [15] shares this target. Put plainly: Human pregnane X receptor (PXR) activation by small molecules, qHTS assay (AID 1346985). Further: nearly all actives have a fitted effect of over 40% in size. Summed up:
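DPX-2 cells (HepG2 co-transfected with a PXR response element and a CYP3A4-promoter luciferase construct) were seeded at 2,000 per well, rested 5 hr at 37C, then exposed to DMSO-dissolved compounds for 24 hr. Activation was read as luciferase luminescence.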
On the % scale 0 is the no-effect control and ±100 the full control effect.

Chain of Nuclear receptor subfamily 1 group I member 2 (Homo sapiens) (O75469 whole entry, looked up): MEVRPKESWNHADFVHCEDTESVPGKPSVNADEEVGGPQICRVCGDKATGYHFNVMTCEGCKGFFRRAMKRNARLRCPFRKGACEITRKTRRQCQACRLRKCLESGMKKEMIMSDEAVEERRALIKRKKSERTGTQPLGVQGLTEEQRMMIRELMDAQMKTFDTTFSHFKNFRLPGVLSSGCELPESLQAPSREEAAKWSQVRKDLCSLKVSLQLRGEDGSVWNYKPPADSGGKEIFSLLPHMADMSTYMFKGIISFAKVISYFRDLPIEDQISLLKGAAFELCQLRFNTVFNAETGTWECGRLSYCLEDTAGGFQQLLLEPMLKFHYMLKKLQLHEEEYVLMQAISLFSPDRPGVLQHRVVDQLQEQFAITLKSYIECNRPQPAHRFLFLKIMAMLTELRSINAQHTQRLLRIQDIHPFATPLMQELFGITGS
Chain of Cytochrome P450 3A4 (Homo sapiens) (P08684 whole entry, looked up): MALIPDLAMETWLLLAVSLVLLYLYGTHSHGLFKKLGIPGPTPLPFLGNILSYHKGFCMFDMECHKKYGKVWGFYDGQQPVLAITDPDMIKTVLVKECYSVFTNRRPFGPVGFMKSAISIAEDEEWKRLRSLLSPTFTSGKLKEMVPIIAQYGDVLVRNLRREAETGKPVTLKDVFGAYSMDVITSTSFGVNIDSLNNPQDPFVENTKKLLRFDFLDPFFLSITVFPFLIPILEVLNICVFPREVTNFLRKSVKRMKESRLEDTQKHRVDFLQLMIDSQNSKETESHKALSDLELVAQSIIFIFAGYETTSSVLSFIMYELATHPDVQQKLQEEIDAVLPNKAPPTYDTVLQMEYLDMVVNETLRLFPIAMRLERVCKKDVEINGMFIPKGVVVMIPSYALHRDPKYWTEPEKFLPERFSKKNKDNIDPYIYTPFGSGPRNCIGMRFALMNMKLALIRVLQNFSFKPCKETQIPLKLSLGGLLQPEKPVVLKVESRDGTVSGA
Chain of Cytochrome P450 2C9 (Homo sapiens) (P11712 whole entry, looked up): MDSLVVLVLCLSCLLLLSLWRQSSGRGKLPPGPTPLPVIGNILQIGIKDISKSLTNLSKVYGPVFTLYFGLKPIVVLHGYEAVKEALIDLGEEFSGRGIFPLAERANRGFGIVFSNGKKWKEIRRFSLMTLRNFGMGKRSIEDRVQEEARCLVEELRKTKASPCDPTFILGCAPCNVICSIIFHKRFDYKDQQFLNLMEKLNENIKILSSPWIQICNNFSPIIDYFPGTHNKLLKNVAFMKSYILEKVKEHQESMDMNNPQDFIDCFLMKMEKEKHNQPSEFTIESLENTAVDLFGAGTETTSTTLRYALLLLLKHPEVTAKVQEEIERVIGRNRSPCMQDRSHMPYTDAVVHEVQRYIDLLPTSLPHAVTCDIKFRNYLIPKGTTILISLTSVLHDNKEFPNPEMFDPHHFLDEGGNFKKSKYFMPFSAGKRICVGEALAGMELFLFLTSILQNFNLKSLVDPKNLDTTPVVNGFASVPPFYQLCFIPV
Chain of Cytochrome P450 2D6 (Homo sapiens) (P10635 whole entry, looked up): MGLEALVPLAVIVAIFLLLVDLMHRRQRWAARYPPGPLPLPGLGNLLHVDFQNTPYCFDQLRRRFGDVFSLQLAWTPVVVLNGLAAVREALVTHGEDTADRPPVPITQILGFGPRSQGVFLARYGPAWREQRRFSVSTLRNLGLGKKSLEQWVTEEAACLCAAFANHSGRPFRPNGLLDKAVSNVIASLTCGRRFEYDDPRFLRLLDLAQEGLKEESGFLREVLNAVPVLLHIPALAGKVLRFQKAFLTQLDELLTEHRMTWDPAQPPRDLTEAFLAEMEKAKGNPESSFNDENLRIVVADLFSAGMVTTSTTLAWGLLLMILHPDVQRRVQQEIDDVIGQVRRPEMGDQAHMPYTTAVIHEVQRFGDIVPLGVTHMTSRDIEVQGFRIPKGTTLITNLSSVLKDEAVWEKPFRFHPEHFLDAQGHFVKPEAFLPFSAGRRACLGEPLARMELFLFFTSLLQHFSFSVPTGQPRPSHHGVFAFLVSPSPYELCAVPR
Chain of Voltage-gated inwardly rectifying potassium channel KCNH2 (Homo sapiens) (Q12809 whole entry, looked up): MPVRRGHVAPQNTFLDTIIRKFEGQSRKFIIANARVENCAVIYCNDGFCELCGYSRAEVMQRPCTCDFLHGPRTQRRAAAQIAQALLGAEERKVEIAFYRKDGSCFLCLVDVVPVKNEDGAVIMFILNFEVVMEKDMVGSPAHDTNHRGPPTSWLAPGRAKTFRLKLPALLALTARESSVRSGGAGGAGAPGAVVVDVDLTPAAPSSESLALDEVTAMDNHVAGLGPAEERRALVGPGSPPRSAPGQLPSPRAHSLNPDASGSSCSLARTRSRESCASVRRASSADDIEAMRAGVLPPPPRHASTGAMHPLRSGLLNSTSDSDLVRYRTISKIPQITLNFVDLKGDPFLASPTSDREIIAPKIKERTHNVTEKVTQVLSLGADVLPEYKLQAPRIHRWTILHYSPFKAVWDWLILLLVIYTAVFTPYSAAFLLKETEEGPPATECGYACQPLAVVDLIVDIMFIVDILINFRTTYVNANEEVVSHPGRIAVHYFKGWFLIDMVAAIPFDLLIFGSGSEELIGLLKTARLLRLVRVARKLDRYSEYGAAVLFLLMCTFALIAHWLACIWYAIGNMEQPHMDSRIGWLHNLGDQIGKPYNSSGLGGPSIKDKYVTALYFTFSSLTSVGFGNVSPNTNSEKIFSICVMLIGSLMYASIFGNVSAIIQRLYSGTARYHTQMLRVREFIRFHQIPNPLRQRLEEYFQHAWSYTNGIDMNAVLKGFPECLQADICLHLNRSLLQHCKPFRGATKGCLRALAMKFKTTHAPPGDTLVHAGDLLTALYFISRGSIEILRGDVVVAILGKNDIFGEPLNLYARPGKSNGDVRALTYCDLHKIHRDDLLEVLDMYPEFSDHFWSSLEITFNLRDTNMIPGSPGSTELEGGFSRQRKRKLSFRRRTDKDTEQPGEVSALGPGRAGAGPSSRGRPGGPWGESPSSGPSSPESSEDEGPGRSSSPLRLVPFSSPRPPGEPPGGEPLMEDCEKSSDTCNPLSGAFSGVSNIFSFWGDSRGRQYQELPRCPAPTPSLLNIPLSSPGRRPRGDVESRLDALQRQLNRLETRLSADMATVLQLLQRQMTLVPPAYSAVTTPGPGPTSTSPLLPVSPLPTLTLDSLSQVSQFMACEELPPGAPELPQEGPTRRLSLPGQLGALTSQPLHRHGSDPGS
Chain of Nuclear receptor subfamily 1 group I member 2 (Rattus norvegicus) (Q9R1A7 whole entry, looked up): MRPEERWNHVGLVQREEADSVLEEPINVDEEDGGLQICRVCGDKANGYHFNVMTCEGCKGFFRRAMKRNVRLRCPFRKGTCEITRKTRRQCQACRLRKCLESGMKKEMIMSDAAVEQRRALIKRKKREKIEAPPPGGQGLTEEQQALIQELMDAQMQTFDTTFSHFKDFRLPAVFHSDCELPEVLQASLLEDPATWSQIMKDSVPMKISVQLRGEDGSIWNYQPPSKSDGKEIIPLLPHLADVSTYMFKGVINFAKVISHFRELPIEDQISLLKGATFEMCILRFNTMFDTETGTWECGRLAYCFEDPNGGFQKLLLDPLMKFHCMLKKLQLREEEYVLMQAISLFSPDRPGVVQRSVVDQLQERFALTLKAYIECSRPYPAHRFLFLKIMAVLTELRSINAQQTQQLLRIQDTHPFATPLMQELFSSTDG
Chain of Cytochrome P450 2C19 (Homo sapiens) (P33261 whole entry, looked up): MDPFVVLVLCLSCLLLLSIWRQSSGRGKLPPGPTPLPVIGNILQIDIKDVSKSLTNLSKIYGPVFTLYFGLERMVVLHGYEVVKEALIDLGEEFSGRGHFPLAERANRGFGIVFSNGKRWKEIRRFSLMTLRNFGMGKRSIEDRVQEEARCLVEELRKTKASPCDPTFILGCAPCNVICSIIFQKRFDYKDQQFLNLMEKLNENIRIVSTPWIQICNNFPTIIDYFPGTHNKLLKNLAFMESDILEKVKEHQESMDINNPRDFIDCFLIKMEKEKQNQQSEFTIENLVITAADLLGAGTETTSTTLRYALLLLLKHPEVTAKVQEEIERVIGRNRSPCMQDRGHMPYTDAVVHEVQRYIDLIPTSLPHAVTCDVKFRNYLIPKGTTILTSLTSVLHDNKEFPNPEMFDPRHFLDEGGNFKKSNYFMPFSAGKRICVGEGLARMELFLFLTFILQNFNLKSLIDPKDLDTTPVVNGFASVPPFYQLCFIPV
Chain of Cytochrome P450 1A2 (Homo sapiens) (P05177 whole entry, looked up): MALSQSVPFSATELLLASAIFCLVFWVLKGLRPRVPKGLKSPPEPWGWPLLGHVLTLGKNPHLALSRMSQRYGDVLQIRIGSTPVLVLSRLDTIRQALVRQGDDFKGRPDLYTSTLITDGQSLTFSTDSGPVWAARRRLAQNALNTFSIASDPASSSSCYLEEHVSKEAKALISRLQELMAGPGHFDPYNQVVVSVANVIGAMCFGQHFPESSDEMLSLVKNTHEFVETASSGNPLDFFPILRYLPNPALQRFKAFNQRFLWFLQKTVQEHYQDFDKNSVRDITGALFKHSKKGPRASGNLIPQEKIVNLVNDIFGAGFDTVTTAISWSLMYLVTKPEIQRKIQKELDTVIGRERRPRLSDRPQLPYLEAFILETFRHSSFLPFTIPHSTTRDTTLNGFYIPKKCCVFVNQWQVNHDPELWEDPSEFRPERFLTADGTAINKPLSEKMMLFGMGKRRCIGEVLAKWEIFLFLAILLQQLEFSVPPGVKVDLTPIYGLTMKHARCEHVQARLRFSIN

In the case of `Cc1ccccc1S(=O)(=O)O`, the Potency result in assay [1], in [2], in assay [3], in [4], in [5] and in assay [6] was “inactive” throughout. The Potency entry in assay [7], in assay [8], in assay [9], in assay [10], in assay [11] and in [12] was “inactive” throughout.
As for `CCC(Cl)CCC(Cl)C(Cl)CC(Cl)C(Cl)C(Cl)CCl` (stereo not given), the Potency entry in [1], in assay [2], in assay [3], in assay [4], in assay [5] and in [6] was “inactive” throughout. The Potency entry in assay [7], in [8], in assay [9], in [10], in assay [11] and in assay [12] was “inactive” throughout.
Take `CCOCC(O)COc1ccc(NC(=O)CC[S+](C)C)cc1` (stereo not given): the Potency entry in assay [1], in [2], in [3], in assay [4], in assay [5] and in [6] was “inactive” each time. Moreover, the Potency result in [14], in assay [15], in assay [9], in assay [11] and in assay [12] was “inactive” throughout. Moreover, the max activation in assay [13] was -0.952%.
Consider `C=CCOc1ccccc1OCC(O)CNC(C)C` (stereo not given), for which the Potency result in [1], in assay [2], in [3], in [4], in assay [5] and in assay [6] was “inactive” in each case. For the same compound, the Potency result in assay [14], in assay [15], in assay [8], in assay [9] and in assay [12] was “inactive” in each case. Further, the max activation in assay [13] was 5.72%. The Potency was 9.77 µM (active) in assay [7] and 10.2 µM (active) in [10].
`CC(=O)[O][Al]`: the Potency result in assay [1], in assay [2], in assay [3], in assay [4] and in [5] was “inactive” each time.
Regarding `C1CCCNCCC1`, the Potency entry in assay [1], in assay [2], in [3], in assay [4], in assay [5] and in [6] was “inactive” in each case. Further, the Potency result in assay [7], in assay [8], in assay [9], in assay [10], in [11] and in assay [12] was “inactive” each time.
On to `C[C@@H]1C[C@H]2[C@@H]3CCC4=CC(=O)C=C[C@]4(C)[C@@]3(F)[C@@H](O)C[C@]2(C)[C@@]1(O)C(=O)COC(=O)c1ccncc1`, for which the Potency result in assay [1], in assay [2], in [3], in [4], in assay [5] and in assay [10] was “inactive” throughout. The Potency in assay [6] is 1.33 µM (active); in [7], 11 µM (active); in assay [8], 17.4 µM (active); in assay [9], 7.76 µM (active).
`CC(=O)[O][Al][O]C(C)=O`: the Potency entry in assay [1], in assay [2], in [3], in assay [4], in [5] and in [6] was “inactive” each time. The Potency result in assay [14], in assay [15], in [9], in assay [10], in [11] and in assay [12] was “inactive” in each case. Also, the max activation in [13] was -1.35%.
Consider `CCN(CC)c1ccc(C(=C2C=CC(=[N+](CC)CC)C=C2)c2cc(S(=O)(=O)O)ccc2S(=O)(=O)[O-])cc1`, for which the Potency in assay [1] is 15 µM (active); in [3], 26.6 µM (active); in assay [5] it was 23.7 µM (active); in [7], 13.8 µM (active); in assay [8] it was 12.3 µM (active); in [9], 15.5 µM (active). Further, the Potency in [10] was 17.4 µM (active). Besides, the Potency entry in assay [2], in assay [4], in [6] and in [11] was “inactive” in each case.
As to `c1ccc(CNCCNCc2ccccc2)cc1`, the Potency result in assay [1], in assay [2], in [3], in assay [4], in [5] and in assay [6] was “inactive” throughout. In addition, the Potency result in [14], in assay [15] and in assay [9] was “inactive” each time. Moreover, the max activation in assay [13] is -3.63%. The Potency in assay [7] was 0.776 µM (active); in assay [8] it was 7.76 µM (active).
For the compound `CCOC(=O)c1cccnc1`, the Potency entry in assay [1], in assay [2], in assay [3], in assay [4], in [5] and in assay [6] was “inactive” in each case. Besides, the Potency result in assay [14], in [15], in assay [7], in assay [8], in assay [9] and in assay [11] was “inactive” in each case. In assay [12], the Potency entry is “inactive”. Moreover, in assay [13], the max activation is -3.51%.
In the case of `Cc1c(N)cccc1[N+](=O)[O-]`, the Potency result in assay [1], in [2], in assay [3], in [4], in assay [5] and in assay [6] was “inactive” each time. Moreover, the Potency result in assay [7], in assay [8], in assay [9] and in assay [11] was “inactive” throughout. The Potency in [10] was 32.2 µM (active).
For the compound `O=C1C(O)=C(O)C(=O)C(O)=C1O`, the Potency result in assay [1], in [2], in assay [3], in [4], in [5] and in [6] was “inactive” in each case. Besides, the Potency entry in assay [14], in [15], in assay [7], in assay [9], in [11] and in assay [12] was “inactive” in each case. Besides, the max activation in [13] is -2.91%.
With `Nc1ccc(N)c2c1C(=O)c1ccccc1C2=O`, the Potency was 9.69 µM (active) in assay [1]; 24.3 µM (active) in assay [3]; 21.7 µM (active) in assay [5]; 35.6 µM (active) in assay [7]; 22.4 µM (active) in assay [8]; 12.6 µM (active) in assay [9]. Further, the Potency in [10] is 0.399 µM (active); in [12], 5.64 µM (active). The Potency entry in [2], in assay [4], in [6] and in assay [11] was “inactive” throughout.
Turning to `C[N+]1(CC2COC(c3ccccc3)(C3CCCCC3)O2)CCCCC1` (stereo not given), the Potency result in assay [1], in [2], in [3], in [4], in assay [5] and in [6] was “inactive” throughout. Besides, the Potency entry in assay [14], in assay [15] and in [10] was “inactive” throughout. The max activation in assay [13] was -1.36%. Also, the values for the Potency in [7], in [11] and in assay [12] were 0.977 µM (active), 15.1 µM (active) and 3.89 µM (active), respectively.
With `CCOC(=O)Cc1cccc2ccccc12`, the Potency entry in assay [1], in assay [2], in assay [3], in assay [4], in assay [5] and in [6] was “inactive” throughout. Further, the Potency result in assay [7], in [9], in [11] and in [12] was “inactive” each time. Further, the Potency in assay [8] was 20 µM (active); in assay [10], 15.9 µM (active).
Take `O=[N+]([O-])c1ccc(NCCO)c(OCCO)c1`: the Potency in assay [1] is 48.6 µM (active); in assay [3], 48.6 µM (active); in assay [5], 27.3 µM (active); in [10], 17.9 µM (active). The Potency result in [2], in [4], in assay [6], in [7], in [8] and in assay [9] was “inactive” in each case. The Potency result in [11] and in assay [12] was “inactive” throughout.
Take `COS(=O)(=O)C(F)(F)F`: the Potency entry in assay [1], in assay [2], in assay [3], in [4], in assay [5] and in assay [6] was “inactive” throughout. Further, the Potency entry in assay [8], in [9], in [11] and in assay [12] was “inactive” throughout.
